Several values for one entry are separate records, joined by “and”; a condition that tells them apart may be missing. Identical values can stand only once. Activity calls are given as the source filed them. No rule for the calls is given here.
Columns and labels:
[1] = Immunotoxin (HA22) sensitization/mitigation study. Vehicle arm (PBS) (AID 1159510)
[2] = Immunotoxin (SS1P) sensitization/mitigation study. Vehicle arm (DMEM) (AID 1159513)
Potency is read from the fitted curve at half-maximal effect.

SMILES | Potency [1] | Potency [2]
CS(=O)(=O)c1ccc(C(=O)Nc2ccc(Cl)c(-c3ccccn3)c2)c(Cl)c1 | inactive | inactive
CC(C)C[C@H](NC(=O)CNC(=O)c1cc(Cl)ccc1Cl)B(O)O | 0.0187 µM (active) | 0.118 µM (active)
COc1cccc2cc(-c3nc(C4CCC(C(=O)O)CC4)n4ncnc(N)c34)[nH]c12 (stereo unspecified) | 6.62 µM (active) | 0.235 µM (active)
COc1cc2c(Oc3ccc(NC(=O)C4(C(=O)Nc5ccc(F)cc5)CC4)cc3F)ccnc2cc1OCCCN1CCOCC1 | 16.6 µM (active) | 16.6 µM (active)
COc1c(C)cnc(Cn2cnc3c(Cl)nc(N)nc32)c1C | 0.0187 µM (active) | 0.0105 µM (active)
COC(=O)C1=C(C)NC(C)=C(C(=O)OCCCN2CCC(c3ccccc3)(c3ccccc3)CC2)[C@H]1c1cccc([N+](=O)[O-])c1 | 16.6 µM (active) | 26.4 µM (active)
CCOC(=O)C(C)Oc1cccc2c(=O)n(CC(=O)Nc3ccc4c(c3)OCCO4)ccc12 (stereo unspecified) | inactive | inactive
O=C(O)CCc1ccc(NCc2cccc(Oc3ccccc3)c2)cc1 | inactive | inactive
Nc1cc(C(F)(F)F)c(-c2cc(N3CCOCC3)nc(N3CCOCC3)n2)cn1 | 1.05 µM (active) | 0.935 µM (active)
CC(C)CC(=O)Nc1n[nH]c2c1CN(C(=O)C1CCN(C)CC1)C2(C)C | 0.0526 µM (active) | 0.264 µM (active)
O=C(O)c1ccc(-c2cc3cccnc3c(-c3ccc4nonc4c3)n2)cc1 | inactive | inactive
CN1CCN(c2cc(C(=O)Nc3ccc4c(c3)-c3c(c(C(N)=O)nn3-c3ccc(F)cc3)CC4)c(Cl)cn2)CC1 | 26.4 µM (active) | 
Cc1cnc(-c2cnc(NCCNc3ccc(C#N)cn3)nc2-c2ccc(Cl)cc2Cl)[nH]1 | 0.935 µM (active) | 
O=C(NC1CCNCC1)c1[nH]ncc1NC(=O)c1c(Cl)cccc1Cl | 37.2 nM (active) and 105 nM (active) | 29.6 nM (active) and 83.3 nM (active)
CC(=O)NC(C)c1ccc(Oc2ccc(OC(C)C)cc2)cc1 (stereo unspecified) | 16.6 µM (active) | 
C[C@H](NC(=O)Cc1cc(F)cc(F)c1)C(=O)N[C@@H]1C(=O)N(C)c2ccccc2-c2ccccc21 | inactive | inactive
CC(C)(N)C(=O)N[C@H](COCc1ccccc1)C(=O)N1CCC2(CC1)CN(S(C)(=O)=O)c1ccccc12 | 18.7 µM (active) | 8.33 µM (active)
CCCCCCCCCCCCCC(=O)N[C@H](CO)[C@H](O)c1ccc([N+](=O)[O-])cc1 | 16.6 µM (active) | 23.5 µM (active)
COc1cc2c(Oc3ccc4[nH]c(C)cc4c3F)ncnc2cc1OCCCN1CCCC1 | 13.2 µM (active) | 
Cn1c(Nc2ccc(C(F)(F)F)cc2)nc2cc(Oc3ccnc(-c4ncc(C(F)(F)F)[nH]4)c3)ccc21 | 11.8 µM (active) | 23.5 µM (active)
CC1(C)OC2=C(C(=O)c3ccccc3C2=O)[C@H](NCc2ccccc2)[C@H]1O | 2.64 µM (active) | 13.2 µM (active)
CC[C@@H](C)[C@H](NC(=O)[C@H](CC1CCCCC1)NC(=O)c1ccno1)C(=O)N1CCC2(CCc3ccccc32)CC1 | inactive | 16.6 µM (active)
CCOc1cc(C=C2C(=O)N(c3ccccc3)N=C2C)cc(Cl)c1OCC(=O)OC | 18.7 µM (active) | inactive

SMILES | Potency [1] | Potency [2]
CC(C)(C)c1cc(C(C)(C)C)c(NC(=O)c2c[nH]c3ccccc3c2=O)cc1O | 16.6 µM (active) | 
C[C@@H](N)C1CCC(C(=O)Nc2ccncc2)CC1 (stereo partly specified) | inactive | inactive
Cc1cccc(-c2nn(C(=S)Nc3ccccc3)cc2-c2ccnc3ccccc23)n1 | 18.7 µM (active) | 
O=C(OCC#CCSc1nnc(-c2ccc3ccccc3c2)o1)c1cc2ccccc2s1 | inactive | inactive
CC[C@@H]1C(=O)N(C)c2cnc(Nc3ccc(C(=O)NC4CCC(N5CCN(CC6CC6)CC5)CC4)cc3OC)nc2N1C(C)C (stereo partly specified) | 0.0132 µM (active) | 
Oc1cccc(-c2nc(N3CCOCC3)c3oc4ncccc4c3n2)c1 | 0.264 µM (active) | 0.0935 µM (active)
CCCCOCCOc1nc(-c2ccc(C(=O)O)c(F)c2)sc1C | 0.0017 µM [activator] (active) | 
CCCCc1nc2cc(C=CC(=O)NO)ccc2n1CCN(CC)CC | 0.118 µM (active) | 0.264 µM (active)
CO[C@@H]1[C@H](N(C)C(=O)c2ccccc2)C[C@H]2O[C@]1(C)n1c3ccccc3c3c4c(c5c6ccccc6n2c5c31)C(=O)NC4 | 0.469 µM (active) | 1.05 µM (active)
COc1cccc2c1CCCC2CCCN1CCN(C2CCCCC2)CC1 (stereo unspecified) | 16.6 µM (active) | 7.43 µM (active)
Cc1cc(Nc2cc(N3CCN(C)CC3)nc(Sc3ccc(NC(=O)C4CC4)cc3)n2)n[nH]1 | 7.43 µM (active) | 18.7 µM (active)
CC(NCc1ccc2c(c1)nc(NC(=O)c1ccc(-c3cn[nH]c3)s1)n2CC(C)(C)O)C(C)(C)C (stereo unspecified) | 0.0469 µM (active) | 0.0418 µM (active)
CN(C)CC=CC(=O)Nc1cc2c(Nc3ccc(F)c(Cl)c3)ncnc2cc1O[C@H]1CCOC1 | 1.48 µM (active) | 6.62 µM (active)
Cc1nc2cnc3ccc(C#Cc4cccnc4)cc3c2n1-c1ccc(C(C)(C)C#N)cc1 | 1.87 µM (active) | 0.132 µM (active)
O=C(C=Cc1c(C(=O)O)[nH]c2cc(Cl)cc(Cl)c12)Nc1ccccc1 | inactive | inactive
CCCS(=O)(=O)Nc1ccc(F)c(C(=O)c2c[nH]c3ncc(Cl)cc23)c1F | 20.9 µM (active) | 16.6 µM (active)
CC(=O)OCC(=O)[C@@]1(O)[C@H](C)C[C@H]2[C@@H]3C=C(C)C4=Cc5c(cnn5-c5ccccc5)C[C@]4(C)[C@@H]3[C@@H](O)C[C@@]21C | 1.32 µM (active) | 26.4 µM (active)
COc1cc2c(cc1O)CC[C@@H]1[C@@H]2CC[C@]2(C)[C@@H](O)CC[C@@H]12 | 0.418 µM (active) | 0.833 µM (active)
N#CCNC(=O)c1ccc(-c2ccnc(Nc3ccc(N4CCOCC4)cc3)n2)cc1 | 5.26 µM (active) | 16.6 µM (active)
CCC1(Cc2ccc(N)cc2)CCC(=O)NC1=O (stereo unspecified) | inactive | inactive
CCNC(=O)c1noc(-c2cc(C(C)C)c(O)cc2O)c1-c1ccc(CN2CCOCC2)cc1 | 0.0015 µM (active) | 0.0021 µM (active)
Cc1ccc(NC(=O)c2cccc(C(C)(C)C#N)c2)cc1Nc1ccc2ncn(C)c(=O)c2c1 | 23.5 µM (active) | 20.9 µM (active)
Cc1ccnc(NS(=O)(=O)c2ccc(NC(=O)Nc3ccc(S(=O)(=O)Nc4nccc(C)n4)cc3)cc2)n1 | 16.6 µM (active) | 18.7 µM (active)

SMILES | Potency [1] | Potency [2]
C[C@@H](Oc1cc(-n2cnc3ccc(CN4CCN(C)CC4)cc32)sc1C(N)=O)c1ccccc1C(F)(F)F | 0.0132 µM (active) | 0.0019 µM (active)
CC(=O)Nc1ccc([C@H](C)C(=O)Nc2ncc(C(C)C)s2)cc1 | 0.296 µM (active) | 0.662 µM (active)
COc1cc2c(cc1OC)CC(=O)N(CCCN(C)C[C@H]1Cc3cc(OC)c(OC)cc31)CC2 | inactive | inactive
CC(=O)OCCN1C(=O)c2c(C)nc3ccc(S(=O)(=O)N4CCOCC4)cc3c2C1=O | inactive | inactive
c1cc(-c2cnn3cc(-c4ccc(OCCN5CCCCC5)cc4)cnc23)ccn1 | 2.64 µM (active) | 16.6 µM (active)
Cc1ccc(C(=O)Nc2ccc(CN3CCN(C)CC3)c(C(F)(F)F)c2)cc1C#Cc1cnc2cccnn12 | 1.32 µM (active) | 6.62 µM (active)
C[C@@H]1CCN(C(=O)CC#N)C[C@@H]1N(C)c1ncnc2[nH]ccc12 | inactive | inactive
Nc1ccc(-c2ccc3ncc4ccc(=O)n(-c5cccc(C(F)(F)F)c5)c4c3c2)cn1 | 0.0187 µM (active) | 0.0526 µM (active)
C[C@@]12O[C@@H](C[C@]1(O)CO)n1c3ccccc3c3c4c(c5c6ccccc6n2c5c31)CNC4=O | 0.209 µM (active) | 0.0296 µM (active)
COc1ccc2c3n(c(=NC(=O)c4cccnc4)nc2c1OC)CCN3 | 11.8 µM (active) | 3.72 µM (active)
Cc1ccc(F)c(NC(=O)Nc2ccc(-c3cccc4[nH]nc(N)c34)cc2)c1 | 5.26 µM (active) | 13.2 µM (active)
COc1nc(-c2ccc3c(c2)OCO3)n(-c2ccc(NC(=O)CSc3ccccc3)cc2)n1 | 20.9 µM (active) | inactive
COc1ccc(C=Cc2cc(OC)c(OC)c(OC)c2)cc1O | inactive | 0.0019 µM (active)
NC(=O)Nc1cc(-c2ccc(CN3CCOCC3)c(F)c2)sc1C(=O)N[C@H]1CCCNC1 | 0.0418 µM (active) | 0.209 µM (active)
Nc1nc(Nc2ccc(S(N)(=O)=O)cc2)nn1C(=O)c1c(F)cccc1F | 0.833 µM (active) | 3.72 µM (active)
CCOc1cc2ncc(C#N)c(Nc3ccc(F)c(Cl)c3)c2cc1NC(=O)C=CCN(C)C | 4.69 µM (active) | 14.8 µM (active)
CC(C)[C@H](C(=O)Nc1ccc(C(=O)NO)cc1)c1ccccc1 | 0.0418 µM (active) | 0.132 µM (active)
Cn1cc(-c2ccc3nnc(Sc4ccc5ncccc5c4)n3n2)cn1 | inactive | inactive
Cc1cn2c(-c3cn[nH]c3)cnc2c(Nc2ccc(C(=O)N3CCNCC3)cc2F)n1 | 18.7 µM (active) | 13.2 µM (active)
C=CCn1c(=O)c2cnc(Nc3ccc(N4CCN(C)CC4)cc3)nc2n1-c1cccc(C(C)(C)O)n1 | 0.187 µM (active) | 0.166 µM (active)
Fc1cc(-c2cccc3ncc(-c4cnn(C5CCNCC5)c4)nc23)cc(F)c1CN1CCOCC1 | 23.5 µM (active) | 23.5 µM (active)
